PubChem BioAssay (NCATS)
Inconclusive results are not listed. Activity calls are given as the source filed them. Calls come from the whole dose curve; as a rule, active = well fitted curve in the direction sought with a large enough effect; inconclusive = small, poorly fitted or top-dose-only effect, or another doubt; inactive = no such curve, though single readings can be large; an effect the other way counts as inactive or inconclusive.

Key:
[1] = P-glycoprotein substrates identified in KB-3-1 adenocarcinoma cell line, qHTS therapeutic library screen (AID 1346986); note: nearly all actives have a fitted effect of over 60% in size
In short: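 72 h cell-killing screen, 500 cells/well, CellTiter-Glo luminescence. Paired lines KB-3-1/KB-8-5-11; P-gp dependence checked by tariquidar co-treatment and HEK-293 MDR-19 versus empty-vector cells.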

[2] = P-glycoprotein substrates identified in KB-8-5-11 adenocarcinoma cell line, qHTS therapeutic library screen (AID 1346987); note: nearly all actives have a fitted effect of over 65% in size; for activity change, negative = cytotoxicity: series mostly up to about 44 µM; % is set by controls: 0 for no effect and ±100 for the full control effect
In short: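 Luminescence from CellTiter-Glo, read 5 min after addition, quantified survival of KB-8-5-11 (P-gp-overexpressing) cells exposed to compounds for 72 h. AC50 was derived from concentration-response curves.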

[3] = system: Zika virus NS2B-NS3 protease (unlinked complex); assay: Primary screen GU Rhodamine qHTS for Zika virus inhibitors: Unlinked NS2B-NS3 protease assay (AID 1347159); note: % is set by controls: 0 for no effect and ±100 for the full control effect; nearly all actives have a fitted effect of over 60% in size
In short: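 Buffer 10 mM Tris-HCl pH 8.0, 0.01% Tween 20. Unlinked protease 25 nM; compound preincubation 15 min, RT, protected from light. Substrate Rhod110, 1.5 microM; ~15% conversion in 15 min.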

[4] = system: Zika virus NS2B-NS3 protease (linked construct); assay: Primary screen NINDS Rhodamine qHTS for Zika virus inhibitors (AID 1347160); note: % is set by controls: 0 for no effect and ±100 for the full control effect; nearly all actives have a fitted effect of over 55% in size
In short: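 Aprotinin served as in-plate control. Conditions: 25 nM linked NS2B-NS3, pH 8.0 Tris buffer, titrated compounds, 15 min preincubation and 15 min reaction with 1.5 microM Rhod110 substrate at room temperature.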

C/C=C(\C)C(=O)O[C@H]1C=CC(=O)O[C@H]1/C=C/[C@H](O)[C@@H](C)O
inactive: Potency [1] | Potency [2] | Potency [3] | Potency [4]

C=C[C@@](C)(CCC=C(C)C)O[C@@H]1O[C@H](CO[C@@H]2OC[C@H](O)[C@H](O)[C@H]2O)[C@@H](O)[C@H](O)[C@H]1O
inactive: Potency [1] | Potency [2] | Potency [3] | Potency [4]

CC(C)NC(=O)c1ccc(C#Cc2ccncc2)cn1
inactive: Potency [1] | Potency [2] | Potency [3] | Potency [4]

C=C(C)C(O)COc1ccc(CC(=O)O)cc1 (configuration not stated)
inactive: Potency [1] | Potency [2] | Potency [3] | Potency [4]

CC(=O)OCC1=C[C@@H]2OC(=O)C3=CO[C@@H](O[C@@H]4O[C@H](CO)[C@@H](O)[C@H](O)[C@H]4O)[C@H]1[C@@H]32
inactive: Potency [1] | Potency [2] | Potency [3] | Potency [4]

COC(=O)c1cc(OC)cc(OC)c1C(=O)c1c(OC)cc2c(c1O)C1CCC(O)C(C)(O2)O1 (configuration not stated)
inactive: Potency [1] | Potency [2] | Potency [3] | Potency [4]

CC1(C)OC(=O)CC(O)C2(C)C1CC(=O)C1(C)C2C(O)CC2(C)C(c3ccoc3)OC(=O)C3OC321 (configuration not stated)
inactive: Potency [1] | Potency [2] | Potency [3] | Potency [4]

C[C@H]1[C@H](C)CC[C@]2(C(=O)OC3OC(CO)C(O)C(O)C3O)CC[C@]3(C(=O)O)C(=CCC4[C@@]5(C)CC[C@H](O[C@@H]6O[C@@H](C)[C@H](OC7OC(CO)C(O)C(O)C7O)[C@@H](O)[C@H]6O)C(C)(C)C5CC[C@]43C)[C@H]12 (some centres not stated)
inactive: outcome [1] inactive [at 9.29 µM] | activity change, negative = cytotoxicity [2] -1.84% [at 9.29 µM] | Potency [3] | Potency [4]
